Measured values: PubChem BioAssay (NCATS)
Inconclusive results are not listed. Active and inactive are the calls of the source. The call rests on the fitted dose curve; in most records, active means well fitted cell-killing curve with a large enough effect; inconclusive means small, poorly fitted or top-dose-only effect; inactive means flat fitted curve, though single readings scatter.

Test: Cell Viability - LYMP2-026 (AID 989); further: nearly all actives have a fitted effect of over 50% in size
Details: LYMP2-026 lymphoblastoid cell viability, qHTS; series mostly up to 92.2 µM
From the text: NIH Chemical Genomics Center [NCGC]
NIH Molecular Libraries Screening Centers Network [MLSCN]
National Institutes of Environmental Health Sciences [NIEHS]
National Toxicology Program [NTP]
We have developed a 1536-well cell-based assay for quantitative high throughput screening (qHTS) against a number of cell lines to determine in vitro cytotoxicity of small molecules. This particular assay uses a human lymphoblastoid cell line (LYMP2-026) purchased from Coriell Institute for Medical Research.
NCGC Assay Protocol Summary:
The CellTiter-Glo luminescent cell viability assay (Promega) is a homogeneous method to measure the number of viable cells in culture. The end point readout of this assay is based on quantitation of intracellular ATP, an indicator of metabolic activity, using the luciferase reaction. Luciferase catalyzes the oxidation of beetle Luciferin to oxyluciferin and light in the presence of ATP. The luminescent signal is proportional to amount of ATP present.
Using the CellTiter-Glo luminescent cell viability assay, the amount of cellular ATP was measured in the lymphoblastoid cell line with complete culture medium following compound treatment for 24 hours. The assay was performed in opaque white Kalypsys 1536-well plates. In the screen, tetraoctylammonium bromide was used as positive control. Library compounds were measured for their ability to cause acute toxicity in the cell line, as reflected by a decrease in intracellular ATP levels, in a concentration-dependent manner. […] AC50 values were determined from concentration-response data modeled with the standard Hill equation.
qHTS protocol for CellTiter Glo lymphoblastoid cellular assay
[Step] [Parameter] [Value] [Description]
1. Reagent; 5 uL; 2500 lymphoblastoid cells/well
2. Time; 5 hr; 37 C incubation
4. Controls; 23 nL; Tetraoctylammonium bromide 6.4pM to 92 uM
5. Time; 24 hr; 37 C incubation
6. Reagent; 5 uL; CellTiter Glo reagent
7. Time; 30 min; Room Temperature
8. Detection; Luminescence; Viewlux plate reader
Keywords: cell viability, cytotoxicity, lymphoblastoid cell line, luminescence, NTPHTS, NTPHTS_NCGC, NIEHS, DSSTox, MLSMR, MLSCN, NIH Roadmap, qHTS, NCGC

SMILES	outcome
Nc1nccs1	inactive
C[C@H](CCC(=O)O)[C@H]1CC[C@H]2[C@@H]3[C@H](O)C[C@@H]4C[C@H](O)CC[C@]4(C)[C@H]3C[C@H](O)[C@]12C	inactive
OCc1ccccc1	inactive
OCC(O)CO	inactive
CCCCC	inactive
NCCN	inactive
Oc1cccc(O)c1O	inactive
NC(N)=O	inactive
Nc1ncnc2c1ncn2[C@H]1CC[C@@H](CO)O1	inactive
CC1=CCC2CC1C2(C)C (configuration not stated)	inactive
COC(=O)c1ccccc1O	inactive
CC(C)O	inactive
CCCCO	inactive
OC[C@H]1O[C@@H]2O[C@H]3[C@H](O)[C@@H](O)[C@@H](O[C@H]4[C@H](O)[C@@H](O)[C@@H](O[C@H]5[C@H](O)[C@@H](O)[C@@H](O[C@H]6[C@H](O)[C@@H](O)[C@@H](O[C@H]7[C@H](O)[C@@H](O)[C@@H](O[C@H]1[C@H](O)[C@H]2O)O[C@@H]7CO)O[C@@H]6CO)O[C@@H]5CO)O[C@@H]4CO)O[C@@H]3CO	inactive
[O-][N+](=Nc1ccccc1)c1ccccc1	inactive
CCOC(C)OCC	inactive

SMILES	outcome
c1ccc2ccccc2c1	inactive
Cc1ccc(S(=O)(=O)O)cc1C	inactive
Cc1ncc[nH]1	inactive
OCl	inactive
CO/N=C(/C(=O)N[C@@H]1C(=O)N2C(C(=O)O)=C(COC(N)=O)CS[C@H]12)c1ccco1	inactive
CO	inactive
O=P(O)(O)O	inactive
CC(C)(C)CC(C)(C)c1ccc(OCCO)cc1	inactive
Oc1ccc(/C=C/c2cc(O)cc(O)c2)cc1	inactive
C[C@H](CCC(=O)O)[C@H]1CC[C@H]2[C@@H]3CC[C@@H]4C[C@H](O)CC[C@]4(C)[C@H]3C[C@H](O)[C@]12C	inactive
Nc1ccc(N=Nc2ccccc2)c(N)n1	inactive
C/C=C/C=C/C(=O)O	inactive
ClC(Cl)Cl	inactive
CC1=CC(=O)NS(=O)(=O)O1	inactive
OB(O)O	inactive
CC[C@H]1OC(=O)[C@H](C)[C@@H](O[C@H]2C[C@@](C)(OC)[C@@H](O)[C@H](C)O2)[C@H](C)[C@@H](O[C@@H]2O[C@H](C)C[C@H](N(C)C)[C@H]2O)[C@](C)(O)C[C@@H](C)CN(C)[C@H](C)[C@@H](O)[C@]1(C)O	inactive
